Laboratory results published in PubChem BioAssay.
Values joined by “and” are separate entries in the source; they are usually repeats but may differ in a detail not shown here. Equal entries are not always repeated. Results filed as inconclusive are left out. Active and inactive are the calls of the source.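 How the source made its calls, unless noted: active means normalized viability below 100% at a tested concentration; inactive means the rest.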

Experiments:
[1] = viability loss in pontine glioma line – cell-based, SU-DIPG-XVII, MIPE5.0, CellTiter-Glo, qHTS, dose response (AID 1347060; cut-off not given, nearly all actives have AC50 up to about 26 µM;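 on AC50: cells exposed to compound for 48 hours before viability readout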); conditions: CellTiter-Glo ATP luminescence
[2] = viability loss in pontine glioma line – cell-based, SU-DIPG-IV, MIPE4.0, CellTiter-Glo, qHTS, dose response (AID 1347063; cut-off not given, nearly all actives have AC50 up to about 30 µM;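 further: compound exposure lasted 48 hours before the viability readout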); conditions: CellTiter-Glo ATP luminescence
[3] = viability loss in pontine glioma line – cell-based, SU-DIPG-XIII, MIPE5.0, CellTiter-Glo, qHTS, dose response (AID 1347064; cut-off not given, nearly all actives have AC50 up to about 23 µM;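 on AC50: cells exposed to compound for 48 hours before the viability read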); conditions: CellTiter-Glo ATP luminescence
[4] = viability loss in pontine glioma line – cell-based, SU-DIPG-XXV, MIPE5.0, CellTiter-Glo, qHTS, dose response (AID 1347065; cut-off not given, nearly all actives have AC50 up to about 26 µM;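 further: cells exposed to compound for 48 hours before ATP readout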); conditions: CellTiter-Glo ATP luminescence
[5] = growth inhibition of DIPG cells – cell-based, MIPE4.0 library, CellTiter-Glo luminescence, qHTS (AID 1347066; cut-off not given, nearly all actives have AC50 up to about 30 µM;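 further: cells exposed to compound for 48 hours before readout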); conditions: SU-DIPG-VI viability, CellTiter-Glo ATP luminescence
[6] = viability loss in pontine glioma line – cell-based, JHH-DIPG-1, MIPE4.0, CellTiter-Glo, qHTS, dose response (AID 1347062; cut-off not given, nearly all actives have AC50 up to about 27 µM;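 on AC50: cells exposed to compound for two days before readout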); conditions: JHH-DIPG-1 viability, CellTiter-Glo ATP luminescence
[7] = growth inhibition of DIPG cells – cell-based, MIPE5.0 library, qHTS (AID 1347068; cut-off not given, nearly all actives have IC50 up to about 30 µM;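 on IC50: cells exposed to compound for 48 hours before viability readout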); conditions: SU-DIPG-XXV viability
[8] = viability loss with induced miR-34 in A549 – imaging, A549 dox-inducible miR-34, nuclei and caspase counts, primary screen (AID 1347080;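 active means compounds whose cell count with miR-34 switched on is under 0.7 times the count with it off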); conditions: A549 miR-34 inducible, Hoechst nuclei count, 48 h
[9] = compounds altering HSF1 focus formation in cells – imaging, Selleck Cancer Library (AID 1347162; in the data active means plate-normalised HSF1 focus index below about 0.46); conditions: human cells, HSF1 nuclear foci imaging, at 10 µM; SSMD: measured here: HSF1 foci SSMD mean; cell count: measured here: cell number; plate-normalised HSF1 focus index: stronger effect = lower value
[10] = MELAS cybrid and Rieske KO viability enhancers – cell-based, MELAS cybrids, Rieske KO mouse fibroblasts, CellTiter-Glo, primary screen (AID 1508586;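 active means mean z-score across replicates of 1.96 or higher in either the MELAS or the Rieske mutant cell line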;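 further: z relative to plate mean and SD of compound and empty wells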); conditions: low glucose
[11] = drug combination growth inhibition, ovarian cancer – cell-based, oncology-focused library, rucaparib conditional, profiling panel (AID 1508598); conditions: patient-derived ovarian cancer cells, CellTiter-Glo viability, 144 h, stronger effect = lower value
[12] = JHH-DIPG-1 glioma cell viability, MIPE5.0 library, CellTiter-Glo luminescence, qHTS (AID 1347067; cut-off not given, nearly all actives have AC50 up to about 26 µM;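 further: cells exposed to compound for 48 hours before readout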); conditions: JHH-DIPG-1 glioma viability, CellTiter-Glo ATP luminescence
[13] = P. berghei load reduction in hepatocytes – cell-based, HepG2, luciferase luminescence, HepG2 viability, primary screen (AID 624349; in the data active means parasite load remaining mostly below about 12%, no sharp cut-off; inactive means mostly above about 10%;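 further: 100% = mean of DMSO negative control wells on the same plate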); conditions: P. berghei liver stage in HepG2, luciferase luminescence, concentration not given here; parasite load remaining: stronger effect = lower value; viability: measured here: HepG2 viability without parasites
[14] = stronger effect = lower value, cell number ratio, induced over uninduced
[15] = measured here: relative caspase fold change +Dox/-Dox
[16] = measured here: total cells with miR-34 induction, stronger effect = lower value
[17] = measured here: total cells without miR-34 induction
[18] = MELAS cybrid survival, CellTiter-Glo 48 h, stronger effect = higher value
[19] = Rieske KO mouse fibroblast survival, CellTiter-Glo 72 h
[20] = at 0.000305 µM, OCI-C5x cells, with rucaparib 10 µM, 100% = cells with rucaparib alone
[21] = at 0.000305 µM, OCI-C5x cells, without rucaparib
[22] = at 0.000305 µM, OCI-P5x cells, with rucaparib 20 µM, 100% = cells with rucaparib alone
[23] = at 0.000305 µM, OCI-P5x cells, without rucaparib
[24] = at 0.00122 µM, OCI-C5x cells, with rucaparib 10 µM, 100% = cells with rucaparib alone
[25] = at 0.00122 µM, OCI-C5x cells, without rucaparib
[26] = at 0.00122 µM, OCI-P5x cells, with rucaparib 20 µM, 100% = cells with rucaparib alone
[27] = at 0.00122 µM, OCI-P5x cells, without rucaparib
[28] = at 0.00488 µM, OCI-C5x cells, with rucaparib 10 µM, 100% = cells with rucaparib alone
[29] = at 0.00488 µM, OCI-C5x cells, without rucaparib
[30] = at 0.00488 µM, OCI-P5x cells, with rucaparib 20 µM, 100% = cells with rucaparib alone
[31] = at 0.00488 µM, OCI-P5x cells, without rucaparib
[32] = at 0.0195 µM, OCI-C5x cells, with rucaparib 10 µM, 100% = cells with rucaparib alone
[33] = at 0.0195 µM, OCI-C5x cells, without rucaparib
[34] = at 0.0195 µM, OCI-P5x cells, with rucaparib 20 µM, 100% = cells with rucaparib alone
[35] = at 0.0195 µM, OCI-P5x cells, without rucaparib
[36] = at 0.0781 µM, OCI-C5x cells, with rucaparib 10 µM, 100% = cells with rucaparib alone
[37] = at 0.0781 µM, OCI-C5x cells, without rucaparib
[38] = at 0.0781 µM, OCI-P5x cells, with rucaparib 20 µM, 100% = cells with rucaparib alone
[39] = at 0.0781 µM, OCI-P5x cells, without rucaparib
[40] = at 0.313 µM, OCI-C5x cells, with rucaparib 10 µM, 100% = cells with rucaparib alone
[41] = at 0.313 µM, OCI-C5x cells, without rucaparib
[42] = at 0.313 µM, OCI-P5x cells, with rucaparib 20 µM, 100% = cells with rucaparib alone
[43] = at 0.313 µM, OCI-P5x cells, without rucaparib
[44] = at 1.25 µM, OCI-C5x cells, with rucaparib 10 µM, 100% = cells with rucaparib alone
[45] = at 1.25 µM, OCI-C5x cells, without rucaparib
[46] = at 1.25 µM, OCI-P5x cells, with rucaparib 20 µM, 100% = cells with rucaparib alone
[47] = at 1.25 µM, OCI-P5x cells, without rucaparib
[48] = at 5 µM, OCI-C5x cells, with rucaparib 10 µM, 100% = cells with rucaparib alone
[49] = at 5 µM, OCI-C5x cells, without rucaparib
[50] = at 5 µM, OCI-P5x cells, with rucaparib 20 µM, 100% = cells with rucaparib alone
[51] = at 5 µM, OCI-P5x cells, without rucaparib

CN1N=C(N)c2cn([C@@H]3O[C@H](COP(=O)(O)O)[C@@H](O)[C@H]3O)c3ncnc1c23
active: AC50 [1] 0.417 µM | AC50 [2] 0.372 µM | AC50 [3] 1.66 µM | AC50 [4] 0.105 µM | AC50 [5] 0.132 µM

CC1(C)CNc2cc(NC(=O)c3cccnc3NCc3ccncc3)ccc21
inactive: outcome [6] | outcome [7] | fold change [8, 14] 0.978 | plate-normalised HSF1 focus index [9] 1.16 | z-score [10, 18] -0.604 | viability [11, 20] 121% | viability [11, 21] 126% | viability [11, 22] 128% | viability [11, 23] 103% | viability [11, 24] 114% | viability [11, 25] 128% | viability [11, 26] 134% | viability [11, 27] 102% | viability [11, 28] 112% | viability [11, 29] 122% | viability [11, 30] 135% | viability [11, 31] 104% | viability [11, 32] 121% | viability [11, 33] 128% | viability [11, 34] 140% | viability [11, 35] 105% | viability [11, 36] 119% | viability [11, 37] 141% | viability [11, 38] 138% | viability [11, 39] 108% | viability [11, 40] 122% | viability [11, 41] 126% | viability [11, 42] 142% | viability [11, 43] 107% | viability [11, 44] 135% | viability [11, 45] 146% | viability [11, 46] 145% | viability [11, 48] 137% | viability [11, 49] 148% | viability [11, 50] 131%
7630: cell count [8, 17]
7450: cell count [9]
0.896: z-score [10, 19]
active: AC50 [1] 20.9 µM | AC50 [4] 16.6 µM | viability [11, 47] 98.9% | viability [11, 51] 94.6%
7470: cell count [8, 16]
0.926: fold change [8, 15]
2.51: SSMD [9]

CC(C)C[C@@H](N)[C@H](O)C(=O)N[C@H](C(=O)N[C@H](C(=O)N[C@@H](CC(=O)O)C(=O)O)C(C)C)C(C)C
inactive: outcome [1] | outcome [2] | outcome [3] | outcome [4] | outcome [5] | outcome [12] | outcome [7]

CNC(=O)c1c(-c2ccc(F)cc2)oc2cc(N(CCO)S(C)(=O)=O)c(C3CC3)cc12
inactive: outcome [1] | outcome [12]
active: AC50 [6] 20.9 µM

COc1ccc2c(c1)CC[C@@H]1[C@@H]2CC[C@]2(C)[C@@H](NCCCCCCN3C(=O)C=CC3=O)CC[C@@H]12
inactive: outcome [1] | outcome [2] | outcome [3] | outcome [4] | outcome [5] | outcome [12] | outcome [7] | fold change [8, 14] 0.933 and 0.926
6300 and 5860: cell count [8, 17]
1.05 and 1.65: fold change [8, 15]
5880 and 5430: cell count [8, 16]

Nc1nc(Nc2ccc(S(N)(=O)=O)cc2)nn1C(=O)c1c(F)cccc1F
active: AC50 [1] 6.61 µM | AC50 [2] 9.35 µM | AC50 [3] 4.68 µM | AC50 [4] 6.61 µM | IC50 [7] 10.5 µM | viability [11, 20] 95% | viability [11, 21] 99.5% | viability [11, 22] 89.3% | viability [11, 23] 84.9% | viability [11, 24] 96.6% | viability [11, 25] 96.5% | viability [11, 26] 91.5% | viability [11, 27] 86% | viability [11, 28] 93.6% | viability [11, 29] 93.3% | viability [11, 30] 94.7% | viability [11, 31] 94.4% | viability [11, 32] 94.9% | viability [11, 33] 98.4% | viability [11, 34] 92.3% | viability [11, 35] 94.6% | viability [11, 36] 91.7% | viability [11, 37] 90.6% | viability [11, 38] 87.9% | viability [11, 39] 84% | viability [11, 40] 93.3% | viability [11, 41] 86.1% | viability [11, 42] 90.8% | viability [11, 43] 87.7% | viability [11, 44] 82.9% | viability [11, 45] 83.9% | viability [11, 46] 87.4% | viability [11, 47] 69.8% | viability [11, 48] 13.2% | viability [11, 49] 11.5% | viability [11, 50] 19.1% | viability [11, 51] 13.1%
6780: cell count [9]
-1.32: z-score [10, 19]
-0.763: SSMD [9]
0.788: fold change [8, 15]
inactive: parasite load remaining [13] 42.7% | outcome [5] | fold change [8, 14] 0.887 | plate-normalised HSF1 focus index [9] 0.961 | z-score [10, 18] -0.135
1580: cell count [8, 17]
170%: viability [13]
1400: cell count [8, 16]

CC(C)CNc1ccnc(NCc2csc(-c3ccccc3)n2)n1
active: AC50 [1] 16.6 µM | AC50 [2] 16.6 µM | AC50 [3] 14.8 µM | AC50 [4] 16.6 µM | AC50 [5] 20.9 µM | AC50 [12] 20.9 µM

C#CCN(C)CC1=Cc2ccccc2Oc2ccccc21
6620: cell count [9]
2.55: SSMD [9]
inactive: outcome [1] | outcome [6] | outcome [4] | outcome [12] | outcome [7] | plate-normalised HSF1 focus index [9] 1.15
